Inconclusive results are not listed. Calls of active or inactive are those of the source. The call rests on the fitted dose curve; in most records, active means well fitted curve in the direction sought with a large enough effect; inconclusive means small, poorly fitted or top-dose-only effect, or another doubt; inactive means no such curve, though single readings can be large; an effect the other way counts as inactive or inconclusive.
What was measured:
[1] = tested on: Zika virus NS2B-NS3 protease (linked construct); assay: Primary screen NINDS Rhodamine qHTS for Zika virus inhibitors (AID 1347160); further: nearly all actives have a fitted effect of over 55% in size; further: potency means the concentration at half of the fitted maximal effect; on activity change, negative = inhibition: on the % scale 0 is the no-effect control and ±100 the full control effect
Procedure, shortened: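 Enzyme (25 nM, linked NS2B-NS3) was preincubated 15 min with compound in 10 mM Tris-HCl pH 8.0, 0.01% Tween 20. Rhodamine110 substrate (1.5 microM) was then added and fluorescence read at start and after 15 min.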

[2] = OV-KATE Cancer Cell Toxicity qHTS against the NCATS CANVASS Library (AID 1347345); further: potency means the concentration at half of the fitted maximal effect; on activity change, negative = cytotoxicity: on the % scale 0 is the no-effect control and ±100 the full control effect
Procedure, shortened: (§1)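 Toxicity is measured over 72 h of compound exposure at 37 degrees C under 5% CO2. Each well holds 1000 cells, pre-incubated for 4 hours before dosing across an 11-point range. CellTiter-Glo luminescence gives viability.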

[3] = HPAF-II Cancer Cell Toxicity qHTS against the NCATS CANVASS Library (AID 1347346); further: nearly all actives have a fitted effect of over 55% in size; further: potency means the concentration at half of the fitted maximal effect; on activity change, negative = cytotoxicity: series mostly up to about 38 µM; on the % scale 0 is the no-effect control and ±100 the full control effect
Procedure, shortened: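 Using 1000 HPAF-II cells per well, we titrated compounds over 11 concentrations for 72 h at 37 degrees C/5% CO2, with bortezomib as control. Cell survival was quantified by CellTiter-Glo luminescence.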

[4] = UWB1.289 Cancer Cell Toxicity qHTS against the NCATS CANVASS Library (AID 1347347); further: nearly all actives have a fitted effect of over 60% in size; further: potency means the concentration at half of the fitted maximal effect
Procedure, shortened: as §1

[5] = Panc-1005 Cancer Cell Toxicity qHTS against the NCATS CANVASS Library (AID 1347349); further: nearly all actives have a fitted effect of over 60% in size; further: potency means the concentration at half of the fitted maximal effect
Procedure, shortened: as §1

[6] = SW1088 Cancer Cell Toxicity qHTS against the NCATS CANVASS Library (AID 1347350); further: nearly all actives have a fitted effect of over 75% in size; further: potency means the concentration at half of the fitted maximal effect
Procedure, shortened: as §1

[7] = COV-362 Cancer Cell Toxicity qHTS against the NCATS CANVASS Library (AID 1347352); further: potency means the concentration at half of the fitted maximal effect
Procedure, shortened: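 Using an ATP-based luminescent reagent after three days of treatment, toxicity is scored across an eleven-concentration range in wells holding 1000 cells each.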

[8] = HEK293 18hr Apoptosis Induction qHTS against the NCATS CANVASS Library (AID 1347357); further: potency means the concentration at half of the fitted maximal effect; on caspase activation: 0% is about no effect
Procedure, shortened: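 HEK293 cells (500 per well, DMEM with 10% FBS) were treated with natural products, incubated 18 hours at 37 degrees C, then caspase-3/7 activity was read by Caspase-Glo luminescence after 15 min at room temperature.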

[9] = HEK293 24hr Apoptosis Induction qHTS against the NCATS CANVASS Library (AID 1347359); further: potency means the concentration at half of the fitted maximal effect; on activation: 0% is about no effect
Procedure, shortened: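 Caspase-3/7 activation measured as luminescence from the DEVD-based Caspase-Glo reagent, 15 min at room temperature, following 24-hour compound treatment of HEK293 cells.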

[10] = HEK293 12hr Apoptosis Induction qHTS against the NCATS CANVASS Library (AID 1347361); further: potency means the concentration at half of the fitted maximal effect; on caspase activation: 0% is about no effect
Procedure, shortened: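 Read-out: Caspase-Glo 3/7 luminescence (DEVD substrate), 15 min RT. Preceded by 12 h compound exposure of HEK293, 500 cells/well, 11-pt qHTS titration; doxorubicin titration as control.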

[11] = target: Luciferin 4-monooxygenase (Photinus pyralis) (UniProt P08659); assay: Firefly luciferase counterscreen qHTS: Assay Interference Panel against the NCATS CANVASS Library (AID 1347363); further: series mostly up to about 57 µM; 0% is about no effect
Procedure, shortened: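 Luminescence inhibition readout: compounds (11-point qHTS) sat 15 min at room temperature with substrate mix (0.013 mM luciferin and ATP), then firefly luciferase was added and signal read 5 min later.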

[12] = KB-3-1 Cancer Cell Toxicity qHTS against the NCATS CANVASS Library (AID 1347366); further: nearly all actives have a fitted effect of over 75% in size; further: potency means the concentration at half of the fitted maximal effect
Procedure, shortened: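 KB-3-1 cells (500 cells/well) in DMEM + 10% FBS were treated with compounds for 72 hr at 37C, 5% CO2. Viability was read as CellTiter-Glo luminescence after 10 minutes at room temperature.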

[13] = MCF7 Cancer Cell Toxicity qHTS against the NCATS CANVASS Library (AID 1347369); further: potency means the concentration at half of the fitted maximal effect
Procedure, shortened: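 MCF7, 500 cells/well; cpds 11-pt qHTS; 72 hr, 37C/5% CO2; CellTiterGlo ATP luminescence.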

[14] = J3T Cancer Cell Toxicity qHTS against the NCATS CANVASS Library (AID 1347371); further: potency means the concentration at half of the fitted maximal effect;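 on activity change, negative = cytotoxicity: J3T is a canine glioma cancer cell line seeded at 500 cells per well; series mostly up to about 46 µM; on the % scale 0 is the no-effect control and ±100 the full control effect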
Procedure, shortened: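 ATP-based cytotoxicity in canine J3T cells: 72 hr exposure at 37C, 11-point titration, CellTiterGlo luminescent detection.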

[15] = target: Nuclear receptor subfamily 1 group I member 3 (Homo sapiens) (UniProt Q14994); assay: qHTS for Constitutive Androstane Receptor (CAR) Agonist screened against the NCATS CANVASS Library (AID 1347373);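 further: every well also contained 1.5 µM PK11195 alongside the test compound; 0% is about no effect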
Procedure, shortened: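 In an 11-point concentration series, compounds were incubated 24hr with HepG2 cells carrying hCAR and a CYP2B6-2.2kb reporter, with PK11195 at 1.5uM final. A CellTiter-Fluor viability read preceded the ONE-Glo luminescence read.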

[16] = 10-beta competent E. coli microbial cell viability qHTS against the NCATS CANVASS Library (AID 1347376); further: series mostly up to about 46 µM; 0% is about no effect
Procedure, shortened: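 Overnight 37C exposure of 10-beta E. coli (0.2 OD) to an 11-point concentration series; ATP-based luminescence after 20 min room-temperature reagent incubation; daunomycin as control.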

[17] = Inflammasome Signaling qHTS Counterscreen: IL-1-beta AlphaLISA counterscreen against the NCATS CANVASS Library (AID 1347381);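 further: cell-free check with purified IL-1β in medium and no THP-1 cells; series mostly up to about 57 µM; 0% is about no effect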
Procedure, shortened: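 Here, no cellular stimulation occurs; compounds in an 11-point series meet 4 pg purified IL-1-beta directly. Bead-based AlphaLISA detection follows (1 h acceptor/antibody, then 30 min donor, dark, room temperature), with excitation at 680 nm.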

[18] = Vero-766 cells viability qHTS against the NCATS CANVASS Library: Counterscreen for Zika virus inhibition assay (AID 1347394); further: nearly all actives have a fitted effect of over 60% in size; further: potency means the concentration at half of the fitted maximal effect
Procedure, shortened: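 Uninfected Vero 766 (African green monkey) cells, 1000/well, attached overnight, then exposed 72 h at 37C to compounds (11-point qHTS). Viability read by CellTiter-Glo luminescence; media-only wells served as 100% inhibition.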

[19] = qHTS for ATAD5 Antagonist screened against the NCATS CANVASS Library (AID 1347370); further: nearly all actives have a fitted effect of over 65% in size; further: potency means the concentration at half of the fitted maximal effect
Procedure, shortened: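 HEK293T-ATAD5 luc reporter, 2000 cells/well; 5hr attach; cpd + 10 uM 5-FUrd; 16hr 37C, 5% CO2. Readouts: CellTiter-Fluor fluorescence (1hr), then Amplite luciferase luminescence (30min RT).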

[20] = qHTS for Inflammasome Signaling Inhibitors: IL-1-beta AlphaLISA screen against the NCATS CANVASS Library (AID 1347379);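 further: human THP-1 cells primed with LPS then triggered with ATP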;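 on activity change, negative = inhibition: secreted IL-1B measured as AlphaLISA emission at 615 nm; on the % scale 0 is the no-effect control and ±100 the full control effect; lower signal means less IL-1B release which is the wanted effect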
Procedure, shortened: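 THP-1, 1 hr compound pre-incubation, then LPS 250 ng/mL + ATP 1.25 mM (final); 16 hr total with compound; IL-1B AlphaLISA, ex 680/em 615 nm; 11-point qHTS, up to 57.5 uM final.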

Sequence of Nuclear receptor subfamily 1 group I member 3 (Homo sapiens) (Q14994 whole entry, looked up): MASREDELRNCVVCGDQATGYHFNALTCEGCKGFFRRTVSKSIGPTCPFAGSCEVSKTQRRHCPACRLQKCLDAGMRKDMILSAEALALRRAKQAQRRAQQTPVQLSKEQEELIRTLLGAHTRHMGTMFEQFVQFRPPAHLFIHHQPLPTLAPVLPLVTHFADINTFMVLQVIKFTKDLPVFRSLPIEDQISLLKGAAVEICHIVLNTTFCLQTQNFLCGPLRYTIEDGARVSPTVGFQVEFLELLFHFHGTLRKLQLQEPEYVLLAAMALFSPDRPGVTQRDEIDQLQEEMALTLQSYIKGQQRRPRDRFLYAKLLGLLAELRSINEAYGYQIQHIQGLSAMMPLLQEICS
Sequence of Luciferin 4-monooxygenase (Photinus pyralis) (P08659 whole entry, looked up): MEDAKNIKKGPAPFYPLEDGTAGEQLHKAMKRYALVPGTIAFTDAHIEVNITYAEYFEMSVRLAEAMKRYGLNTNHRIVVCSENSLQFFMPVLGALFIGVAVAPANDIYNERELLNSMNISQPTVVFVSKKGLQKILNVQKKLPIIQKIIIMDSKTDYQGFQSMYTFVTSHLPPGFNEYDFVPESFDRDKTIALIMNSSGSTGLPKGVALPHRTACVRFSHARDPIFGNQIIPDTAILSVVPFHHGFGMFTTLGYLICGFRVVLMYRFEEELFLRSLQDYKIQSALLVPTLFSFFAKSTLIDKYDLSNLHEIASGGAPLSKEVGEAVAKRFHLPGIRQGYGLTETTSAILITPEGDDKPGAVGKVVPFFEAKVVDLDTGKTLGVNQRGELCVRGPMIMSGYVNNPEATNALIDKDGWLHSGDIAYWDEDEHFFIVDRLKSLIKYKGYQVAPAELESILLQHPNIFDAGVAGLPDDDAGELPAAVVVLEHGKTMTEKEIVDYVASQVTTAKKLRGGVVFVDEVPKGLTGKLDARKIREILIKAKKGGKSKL

CCC[C@@H](C)/C=C(\C)[C@H](O)[C@H](C)/C=C/CC[C@@H](O)[C@H](C)[C@H](O)[C@H](C)[C@H](O)[C@H](C)[C@H]1O[C@H]([C@H](C)C(=O)O)CC[C@@H]1C
active: Potency [1] 6.21 µM | Potency [2] 3.75 µM | Potency [3] 4.73 µM | Potency [4] 6.66 µM | Potency [5] 4.21 µM | Potency [6] 2.11 µM | Potency [7] 5.94 µM | Potency [12] 11.8 µM | Potency [13] 16.5 µM | Potency [18] 9.33 µM
inactive: Potency [8] | Potency [9] | Potency [10] | Potency [11] | Potency [14] | outcome [15] | outcome [16] | outcome [17]

COc1ccc2oc3c(OC)c(OC)c(OC)c(OC)c3c(=O)c2c1
inactive: Potency [1] | activity change, negative = cytotoxicity [2] -4.56% [at 7.64 µM] | activity change, negative = cytotoxicity [3] -3.19% [at 7.64 µM] | activity change, negative = cytotoxicity [4] -4.07% [at 7.64 µM] | activity change, negative = cytotoxicity [5] -8.03% [at 7.64 µM] | activity change, negative = cytotoxicity [6] 3.04% [at 7.64 µM] | activity change, negative = cytotoxicity [7] -3.36% [at 7.64 µM] | caspase activation [8] 2.9% [at 9.19 µM] | activation [9] -1% [at 9.19 µM] | caspase activation [10] 10.6% [at 9.19 µM] | activity change, negative = inhibition [11] -22.3% [at 11.5 µM] | activity change, negative = cytotoxicity [12] -8.69% [at 9.19 µM] | activity change, negative = cytotoxicity [13] 0.434% [at 9.17 µM] | activity change, negative = inhibition [19] -20.5% [at 9.19 µM] | activity change, negative = cytotoxicity [14] -8.53% [at 9.19 µM] | activation [15] 7.45% [at 9.19 µM] | activity change, negative = cytotoxic [16] -7.99% [at 9.19 µM] | outcome [20] inactive [at 11.5 µM] | activity change, negative = inhibition [17] 10.5% [at 11.5 µM] | activity change, negative = cytotoxic [18] -1.29% [at 9.19 µM]

C=CC(=C)CC[C@]1(C)[C@H]2C[C@H](OC(=O)C(C)CC)C=C3[C@H](OC(C)=O)O[C@H](OC(C)=O)[C@@]32[C@H](OC)C[C@@H]1C (stereo partly drawn)
inactive: Potency [11] | outcome [15] | outcome [16] | outcome [17]
active: Potency [1] 32.1 µM | Potency [2] 2.17 µM | Potency [3] 3.43 µM | Potency [4] 3.44 µM | Potency [5] 2.17 µM | Potency [6] 0.769 µM | Potency [7] 4.33 µM | Potency [8] 13.6 µM | Potency [9] 9.59 µM | Potency [10] 17.1 µM | Potency [12] 6.79 µM | Potency [13] 12.1 µM | Potency [19] 10.8 µM | Potency [14] 4.81 µM | Potency [20] 7.03 µM | Potency [18] 6.8 µM

C=C1C(=O)C[C@H]2C[C@@H]1[C@]2(C)CCC=C(C)C
active: Potency [1] 17.5 µM
inactive: Potency [2] | Potency [3] | Potency [4] | Potency [5] | Potency [6] | Potency [7] | Potency [8] | Potency [9] | Potency [10] | Potency [11] | Potency [12] | Potency [13] | Potency [19] | Potency [14] | outcome [15] | outcome [16] | Potency [20] | outcome [17] | Potency [18]

O=C(O)CC1OCc2c(O)cccc21 (stereo not drawn)
inactive: Potency [1] | Potency [2] | Potency [3] | Potency [4] | Potency [5] | Potency [6] | Potency [7] | Potency [8] | Potency [9] | Potency [10] | Potency [11] | Potency [12] | Potency [13] | Potency [19] | Potency [14] | outcome [15] | outcome [16] | Potency [20] | outcome [17] | Potency [18]
